Where “and” joins values, the source holds several entries; their conditions need not be identical. Equal values may be shown once. The campaign covered roughly 5,500 compounds. About 2,000 (36%) were called active. Another 18% or so got no clear call; they are omitted. No stated cut-off is given here; in the data, active means normalized growth mostly below about 0.91 (no sharp cut-off); inconclusive means no clear call, values can overlap the other calls; inactive means mostly above about 0.92. The list shows a part of the results.
Experiment: chemical genetic growth profiling, strain panel (AID 1159580);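 further: tested at 20 µM; growth read once vehicle control cultures reached saturation at 30 °C; 1 = growth at the plate median or of vehicle wells; lower values mean less growth of the strain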
Conditions: S. cerevisiae deletion strains, growth OD

Measured: normalized growth

Cc1cccc(C)c1OCC(C)N (stereo not drawn)
inactive: locus YAL013W, strain DEP1, hits give low values 0.993 | locus YAL021C, strain ccr4, hits give low values 0.986 | locus YAL026C, strain drs2, hits give low values 1.01 | locus YAL030W, strain snc1, hits give low values 1 | locus YAL040C, strain CLN3, hits give low values 0.998 | locus YBL061C, strain skt5, hits give low values 1 | locus YBR009C, strain hhf1, hits give low values 1.01 | locus YBR021W, strain FUR4, hits give low values 0.997 | locus YBR023C, strain chs3, hits give low values 1 | locus YBR171W, strain sec66, hits give low values 1.02 | locus YBR229C, strain ROT2, hits give low values 0.998 | locus YBR231C, strain swc5, hits give low values 1.02 | locus YBR279W, strain paf1, hits give low values 1.01 | locus YCL011C, strain gbp2, hits give low values 1 | locus YCL016C, strain dcc1, hits give low values 1.01 | locus YCL029C, strain bik1, hits give low values 0.987 | locus YCL061C, strain MRC1 (second series), hits give low values 0.997 | locus YCL061C, strain MRC1, hits give low values 1.01 | locus YCL069W, strain vba3, hits give low values 1.01 | locus YCR088W, strain abp1, hits give low values 1 | locus YDL005C, strain med2, hits give low values 1.01 | locus YDL035C, strain GPR1, hits give low values 1 | locus YDL040C, strain nat1, hits give low values 1.01 | locus YDL074C, strain BRE1, hits give low values 1.05 | locus YDL101C, strain DUN1, hits give low values 1.02 | locus YDL134C, strain PPH21, hits give low values 0.983 | locus YDL185W, strain tfp1, hits give low values 0.95 | locus YDL192W, strain arf1, hits give low values 0.991 | locus YDR001C, strain nth1, hits give low values 1 | locus YDR069C, strain doa4, hits give low values 1.01 | locus YDR101C, strain arx1, hits give low values 0.996 | locus YDR137W, strain rgp1, hits give low values 1.01 | locus YDR159W, strain sac3, hits give low values 1.01 | locus YDR162C, strain NBP2, hits give low values 0.979 | locus YDR195W, strain ref2 0.998 | locus YDR297W, strain sur2, hits give low values 1.01 | locus YDR318W, strain mcm21, hits give low values 0.99 | locus YDR334W, strain swr1, hits give low values 1.01 | locus YDR335W, strain msn5, hits give low values 1.01 | locus YDR363W, strain ESC2, hits give low values 0.97 | locus YDR388W, hits give low values 1.01 | locus YDR392W, strain spt3, hits give low values 1.01 | locus YDR502C, strain sam2, hits give low values 1 | locus YEL003W, strain gim4, hits give low values 1.01 | locus YEL037C, strain rad23, hits give low values 0.992 | locus YEL061C, strain CIN8 (second series), hits give low values 1 | locus YEL061C, strain CIN8, hits give low values 0.991 | locus YER002W, strain NOP16, hits give low values 1.01 | locus YER015W, strain faa2, hits give low values 1.02 | locus YER016W, strain bim1, hits give low values 1.01 | locus YER110C, hits give low values 0.98 | locus YER111C, strain swi4, hits give low values 1.02 | locus YER155C, strain BEM2 (second series), hits give low values 1.02 | locus YER155C, strain BEM2, hits give low values 0.999 | locus YER167W, strain BCK2, hits give low values 1.01 | locus YFR010W, strain ubp6, hits give low values 1.02 | locus YGL078C, strain dbp3, hits give low values 0.977 | locus YGL086W, strain mad1, hits give low values 1.01 | locus YGL167C, strain pmr1, hits give low values 1 | locus YGL173C, strain kem1, hits give low values 1.02 | locus YGL227W, strain vid30, hits give low values 1.01 | locus YGL240W, strain doc1, hits give low values 1.02 | locus YGL248W, strain PDE1, hits give low values 1.01 | locus YGL253W, strain hxk2, hits give low values 1.01 | locus YGR135W, strain pre9, hits give low values 0.975 | locus YGR252W, strain gcn5, hits give low values 1.01 | locus YHR013C, strain ard1, hits give low values 1.01 | locus YHR027C, strain rpn1, hits give low values 1.01 | locus YHR030C, strain SLT2, hits give low values 0.977 and 0.988 | locus YHR079C, strain IRE1 (second series), hits give low values 0.983 | locus YHR079C, strain IRE1, hits give low values 0.994 | locus YHR094C, strain hxt1, hits give low values 0.999 | locus YHR129C, strain ARP1, hits give low values 0.999 | locus YHR142W, strain chs7, hits give low values 1 | locus YHR200W, strain rpn10, hits give low values 0.973 | locus YIL066C, strain RNR3, hits give low values 1.01 | locus YIL073C, strain SPO22, hits give low values 0.862 | locus YIL125W, strain kgd1, hits give low values 0.995 | locus YIR030C, strain dcg1, hits give low values 0.987 | locus YJL092W, strain hpr5, hits give low values 1.01 | locus YJL095W, strain BCK1 (second series), hits give low values 1 | locus YJL095W, strain BCK1, hits give low values 1.05 and 0.977 | locus YJL115W, strain asf1, hits give low values 1.01 | locus YJL129C, strain trk1, hits give low values 1.02 | locus YJL134W, strain LCB3, hits give low values 0.987 | locus YJL154C, strain vps35, hits give low values 1.01 | locus YJL164C, strain tpk1, hits give low values 1.01 | locus YJL166W, strain qcr8, hits give low values 1 | locus YJL168C, strain set2, hits give low values 0.997 | locus YJL187C, strain SWE1 (second series), hits give low values 1.01 | locus YJL187C, strain SWE1, hits give low values 1 | locus YJR043C, strain POL32, hits give low values 1 | locus YJR066W, strain TOR1, hits give low values 0.96

From PubChem BioAssay AID1159580 (chemical genetic matrix, 2015)
